This is a sample that favours compounds with a hit; in the whole collection about 19% have one here.
HT1080 IDH1KD tx – kills HT-1080 cells with IDH1 knockdown; HT-1080 IDH1 knockdown viability, ATP luminescence, 48 h; Potency, µM (doses to about 46.1 µM), for the others: at the highest dose activity, negative = toxicity, most hits filed as cytotoxic; 360,000 compounds, 2% hits; AID 686971;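 note: potency is the fitted concentration of half-maximal effect; 0% = DMSO wells and -100% = cell-free medium wells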
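Using the IDH1-knockdown HT-1080 line run in the same batch and compound series as the NT line, viability after 48 h at 37 °C was determined by CellTiter-Glo luminescence and expressed as % activity.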
IL-1B inflam inh – inflammasome signaling inhibition, IL-1 beta readout; activity change, % at 57.5 µM; AID 743279; THP-1 LPS/ATP IL-1B secretion, AlphaLISA, 16 h; stronger effect = lower value; 360,000 compounds, 4.7% hits; in the data active = activity change below about -50%; inconclusive = mostly about -30% to -49%
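Secreted IL-1B measured by AlphaLISA bead assay after 16 h compound exposure of THP-1 cells; compounds (final up to 57.5 uM) added 1 h before LPS (250 ng/mL) and ATP (1.25 mM) stimulation; lower signal means less secretion.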
HT1080-NT tox – kills 2HG-producing HT-1080-NT fibrosarcoma cells | Potency, µM (titrated, usually from 46.1 µM), inactives show at the highest dose activity, negative = less viability, usual class: cytotoxic | HT-1080-NT fibrosarcoma viability, CellTiter-Glo ATP luminescence, 48 h | 360,000 compounds, 1.6% hits | AID 686970;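 note: NT is the 2HG producing partner of a matched IDH1 knockdown line; potency is the fitted concentration of half-maximal effect; 0% = DMSO-treated cells and -100% = media-only wells without cells; nearly all actives have a fitted effect of over 55% in size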
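750 cells/well, RPMI + 5% FBS; 2 h settle, compound pin-transfer, 48 h at 37 degrees C. CellTiter-Glo 10 min RT, luminescence. Normalized to DMSO and media-only wells.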
DT40 TDP1 CPT – DT40-hTDP1 cell growth loss with CPT; chicken DT40 Tdp1-/-;hTDP1 cells + 20 nM CPT, ATP luminescence, 48 h; Potency, µM (series often up to 46.2 µM), inactives show at the top dose activity change, negative = growth inhibition, hits mostly inhibitors; 420,000 compounds, 12% hits; AID 686979; note: potency is the fitted concentration of half-maximal effect; nearly all actives have a fitted effect of over 55% in size
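Chicken DT40 Tdp1-/- cells complemented with human TDP1, 400 cells/well, exposed to compounds plus 20 nM camptothecin for at least 48 h at 37 C; viability read as ATP content by CellTiter-Glo luminescence.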
ELG1 DNA repair – ELG1-dependent DNA repair inhibition | HEK293T ELG1-luciferase reporter, luminescence, 16 h; DNA damage induced by 5-fluorouridine | Potency, µM (highest dose often 46.1 µM), for inactives: at the highest dose activity change, negative = inhibition, most hits filed as inhibitors | 330,000 compounds, 2.3% hits; note: potency is the fitted concentration of half-maximal effect; nearly all actives have a fitted effect of over 55% in size
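Luminescence from the luciferase reporter, measured 30 min after ONE-Glo reagent at room temperature, was the read-out. Beforehand, 2,000 cells per well were exposed for 16 hr at 37 °C to 5-fluorouridine together with compound or vehicle.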
TDP1 cell noCPT – qHTS for Inhibitors of human tyrosyl-DNA phosphodiesterase 1 (TDP1): qHTS in cells in absence of CPT; 420,000 compounds, 15% hits; DT40 Tdp1-/- hTDP1 cells, no CPT, ATP luminescence, 48 h; Potency, µM (highest dose often 46.2 µM), for inactives: top-dose activity change, negative = growth inhibition, actives largely listed as inhibitors; AID 686978, 2013; note: potency is the fitted concentration of half-maximal effect; nearly all actives have a fitted effect of over 55% in size
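Compound effects on proliferation are scored in DT40 Tdp1-/-;hTDP1 cells in the absence of CPT. ATP levels (CellTiter-Glo luminescence) are recorded after a ≥48 hr, 37 °C incubation.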
The depositor's hits bear a star; ? = inconclusive; . = no result shown; [ ] = dose if it differs, or a comment. Unless noted, calls come from the whole dose curve; as a rule, active = well fitted curve in the direction sought with a large enough effect; inconclusive = small, poorly fitted or top-dose-only effect, or another doubt; inactive = no such curve, though single readings can be large; an effect the other way counts as inactive or inconclusive. Unless noted, % is set by controls: 0 for no effect and ±100 for the full control effect.

SMILES | HT1080 IDH1KD tx | IL-1B inflam inh | HT1080-NT tox | DT40 TDP1 CPT | ELG1 DNA repair | TDP1 cell noCPT
COc1cccc(-c2nc(CS(=O)(=O)CC(=O)Nc3c(C)cccc3C)c(C)o2)c1 | -9% | -6 | -14% | ? | -27% | ?
O=C(N/N=C/C(Cl)=C/c1ccc([N+](=O)[O-])cc1)C(=O)Nc1ccccc1C(=O)O | 0% | 1 | 26% | 5.2µM* | 14% | 8.2µM*
CCOc1ccc(NS(=O)(=O)c2ccc3c(c2)CCN3C(=O)C2CCC2)cc1 | -8% | 17 | -8% | ? | -22% | ?
CC1CCN(S(=O)(=O)c2cc(C(=O)N3CCN(c4ccccc4)CC3)ccc2Br)CC1 | ? | -18 | -10% | 23µM* | . | 15µM*
Cc1c(C(=O)Nc2ccncc2)sc2nc(-c3ccc(F)cc3)cn12 | ? | 11 | ? | 7.3µM* | -21% | 5.2µM*
CCCCSCc1nc2ccccn2c1Br | 1% | 18 | -3% | ? | ? | ?
O=C(OCc1c(-c2ccccc2)ncc2ccccc12)c1ccccc1C(F)(F)F | ? | -2 | ? | 1µM* | ? | ?
CC1(c2cccc(Br)c2)NC(=O)NC1=O (centres undefined) | 10% | -6 | 2% | -9% | 3% | ?
NS(=O)(=O)c1ccc(-c2cccc(/C=C3\SC(=O)NC3=O)c2)cc1 | -18% | -3 | 5% | ? | -9% | ?
COc1ccccc1N1CCN(S(=O)(=O)c2ccc3c(c2)n(C)c(=O)n3C)CC1 | 0% | -16 | 0% | 0% | 9% | -15%
CN1CCN(c2ccc(NC(=O)COc3ccccc3Cl)cc2)CC1 | -3% | ? | 2% | 16µM* | -3% | 16µM*
O=C(NCc1cccs1)c1csc(COCCO)n1 | 14% | 6 | ? | 4% | . | -1%
OCc1cn(-c2ccccc2)nc1-c1ccc(-c2nn(-c3ccccc3)cc2CO)cc1 | -19% | -15 | -17% | ? | ? | 10µM*
CCCCN(C)C(=O)c1ccc(Nc2nc(C(N)CCc3ccccc3)cs2)nc1 (centres undefined) | 23µM* | -11 | 18µM* | 15µM* | . | 21µM*
O=C(CSC1=NCCN1)Nc1cccc([N+](=O)[O-])c1 | -24% | -67* | -10% | 15µM* | -29% | 21µM*
CC1CCCN(S(=O)(=O)c2ccc(NC(=O)CN3C(=O)NC(C)(c4ccccc4)C3=O)cc2)C1 (centres undefined) | -3% | -52* | -4% | -28% | -9% | ?
COc1ccc(CCNc2ncnc3cc(OC)c(OC)cc23)cc1OC | -22% | -73* | -24% | 3.7µM* | 8.2µM* | 6.5µM*
O=C(Cc1ccc(-n2cccc2)cc1)NCc1ccccc1Cl | 8.2µM* | -6 | 8.2µM* | 5.8µM* | -15% | 5.8µM*
CC1=C(C(=O)OCC2CCCO2)C(c2ccc(Cl)c(Cl)c2)NC(=O)N1 (centres undefined) | -1% | -50* | -4% | ? | ? | ?
CCOc1cc(/C=N/NC(=O)Cn2nc([N+](=O)[O-])cc2C)cc(Br)c1OCc1ccccc1F | 10µM* | 16 | ? | 21µM* | -3% | ?
S=C(N/N=C/c1ccco1)NC1CC2CCC1C2 (centres undefined) | 4% | 5 | 0% | ? | ? | ?
O=C(Cn1cnc2c(nc3n2CCCCC3)c1=O)Nc1ccc(F)c(Cl)c1 | . | . | . | -23% | . | -18%
N#Cc1ccc(C(=O)N2CCCCC2c2cc(C(=O)Nc3ccccc3Cl)no2)cc1 (centres undefined) | 18% | -6 | 25% | -26% | . | ?
Cc1nc(-c2ccccc2)[nH]c(=O)c1Oc1ccc(Cl)cc1Cl | 0% | 9 | -9% | -2% | 8.2µM* | ?
O=C(N/N=C/c1c(-c2ccccc2)[nH]c2ccccc12)c1cccnc1 | ? | ? | -28% | 6.5µM* | -12% | 3.3µM*
SMILES | HT1080 IDH1KD tx | IL-1B inflam inh | HT1080-NT tox | DT40 TDP1 CPT | ELG1 DNA repair | TDP1 cell noCPT
C#CCOCCOCCOCCNc1nc(N2CCN(C(=O)[C@H](CCCCN)n3cc([C@@H](N)CO)nn3)CC2)nc(N2CCN(C(=O)[C@H](CCCCN)n3cc([C@@H](N)CC(C)C)nn3)CC2)n1 | -1% | 0 | -6% | 5% | ? | -4%
O=C(NCc1ccccc1)C1CCN(C(=O)c2cnn(-c3ccccc3)c2-n2cccc2)CC1 | . | . | . | -30% | . | -19%
CN1C(c2ccc(F)cc2)=CS/C1=C(\C#N)c1nnc2n1-c1ccccc1SC2 | ? | -79* | -26% | ? | ? | -15%
Cc1cccn2c(=O)c3cc(C(=O)NC4CCS(=O)(=O)C4)n(Cc4ccccc4)c3nc12 (centres undefined) | ? | 1 | ? | -5% | -28% | 2%
CCCn1c2c(c(=N)c3c1CCC3)CCCC2 | -17% | -25 | -11% | 9.2µM* | 9% | 5.2µM*
CN(Cc1ccccc1)c1c([N+](=O)[O-])c(=O)n(C)c2ccccc12 | -5% | 35 | 3% | ? | ? | 15µM*
CCOC(=O)c1c(NC(=O)COC(=O)Cc2n[nH]c(=O)c3ccccc23)sc(C(=O)NC)c1C | -2% | 5 | -2% | ? | -7% | ?
Cc1c(C(=O)NCCC#N)sc(=O)n1Cc1ccc(C(=O)N(C)C)cc1 | 13% | 33 | 15% | 3% | . | -3%
Cc1c(C(=O)N2CCCCC2)c(S(=O)(=O)NCCc2ccc(Cl)cc2)c(C)n1C | 0% | -1 | 10% | ? | -1% | 21µM*
Cc1cccc(N2CCN(C(=O)c3c(C)nn(Cc4ccccc4Cl)c3C)CC2)c1C | ? | ? | ? | 9.2µM* | 21µM* | 10µM*
O=[N+]([O-])c1ccc2c(c1)C(N1CCN(CCO)CC1)Cc1ccc(F)cc1S2 (centres undefined) | 16µM* | 0 | 16µM* | ? | . | ?
Cc1ccccc1CNC(=O)C(C)n1nc(C)n2c(cc3occc32)c1=O (centres undefined) | . | . | . | -7% | . | -6%
Cc1csc(=O)n1CCC(=O)OCC(=O)c1c(N)n(C)c(=O)n(C)c1=O | 3% | 3 | -1% | -15% | 26% | 1%
O=C(Nc1ccc2c(c1)OCO2)c1cc(C2CCCCN2C(=O)CCCc2ccccc2)on1 (centres undefined) | -5% | -28 | -4% | ? | . | ?
Cc1cc(N=Nc2ccc(C)c(N=Nc3cc(C)c(N)cc3N)c2)c(N)cc1N | -16% | -17 | -18% | ? | ? | 12µM*
Cc1noc(C)c1CSc1nc2ccccc2nc1NS(=O)(=O)c1ccc(Cl)cc1 | ? | 32 | ? | 15µM* | 13µM* | 12µM*
COc1ccc(N(CC(=O)NN=C2CCN(C)CC2)S(=O)(=O)c2ccc(NC(C)=O)cc2)cc1 | -17% | 3 | -18% | -17% | -2% | -1%

Screening data as filed in PubChem.
